Measured values published in PubChem BioAssay AID1159580 (chemical genetic matrix, 2015).
“And” between values parts separate entries of the source, which are not always exact repeats. Identical values can stand only once. The whole screen tested about 5,500 compounds, of which about 2,000 (36%) were called active. About 18% were inconclusive and are not listed. Cut-off read from the data, not from the text of the source: active = normalized growth mostly below about 0.91 (no sharp cut-off); inconclusive = no clear call, values can overlap the other calls; inactive = mostly above about 0.92. This is one part of the list.

Assay: chemical genetic growth profiling, strain panel (AID 1159580);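 note: tested at 20 µM; growth read once vehicle control cultures reached saturation at 30 °C; 1 = growth at the plate median or of vehicle wells; lower values mean less growth of the strain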
Conditions: S. cerevisiae deletion strains, growth OD

Which normalized growth (locus YAL013W, strain DEP1, stronger effect = lower value) does the source give for `O=C(/C=C/c1ccccc1)c1ccc(O)cc1` here?
The normalized growth was 0.736 (active).

And the normalized growth (locus YAL021C, strain ccr4, stronger effect = lower value)?
The normalized growth was 0.633 (active).

What about the normalized growth (locus YAL026C, strain drs2, stronger effect = lower value) of the same compound?
The normalized growth was 0.192 (active).

What about the normalized growth (locus YAL030W, strain snc1, stronger effect = lower value) of the same compound?
The normalized growth was 0.247 (active).

What about the normalized growth (locus YBL061C, strain skt5, stronger effect = lower value) of the same compound?
The normalized growth was 0.263 (active).

What about the normalized growth (locus YBR009C, strain hhf1, stronger effect = lower value) of the same compound?
Its normalized growth is 0.0771 (active).

What about the normalized growth (locus YBR021W, strain FUR4, stronger effect = lower value) of the same compound?
The normalized growth was 0.891 (inactive).

What about the normalized growth (locus YBR023C, strain chs3, stronger effect = lower value) of the same compound?
The normalized growth was 0.399 (active).

What about the normalized growth (locus YBR171W, strain sec66, stronger effect = lower value) of the same compound?
The normalized growth was 0.112 (active).

And the normalized growth (locus YBR229C, strain ROT2, stronger effect = lower value)?
Its normalized growth is 0.887 (active).

And the normalized growth (locus YBR231C, strain swc5, stronger effect = lower value)?
The normalized growth was 0.315 (active).

What about the normalized growth (locus YBR279W, strain paf1, stronger effect = lower value) of the same compound?
Its normalized growth is 0.494 (active).

What about the normalized growth (locus YCL011C, strain gbp2, stronger effect = lower value) of the same compound?
Its normalized growth is 0.1 (active).

And the normalized growth (locus YCL016C, strain dcc1, stronger effect = lower value)?
The normalized growth was 0.2 (active).

What about the normalized growth (locus YCL029C, strain bik1, stronger effect = lower value) of the same compound?
The normalized growth was 0.831 (active).

And the normalized growth (locus YCL061C, strain MRC1, stronger effect = lower value)?
Its normalized growth is 0.102 (active).

What about the normalized growth (locus YCL069W, strain vba3, stronger effect = lower value) of the same compound?
Its normalized growth is 0.218 (active).

What about the normalized growth (locus YCR088W, strain abp1, stronger effect = lower value) of the same compound?
Its normalized growth is 0.157 (active).

And the normalized growth (locus YDL005C, strain med2, stronger effect = lower value)?
Its normalized growth is 0.64 (active).

What about the normalized growth (locus YDL035C, strain GPR1, stronger effect = lower value) of the same compound?
The normalized growth was 0.723 (active).

What about the normalized growth (locus YDL040C, strain nat1, stronger effect = lower value) of the same compound?
The normalized growth was 0.706 (active).

And the normalized growth (locus YDL074C, strain BRE1, stronger effect = lower value)?
Its normalized growth is 0.593 (active).

And the normalized growth (locus YDL101C, strain DUN1, stronger effect = lower value)?
The normalized growth was 0.618 (active).

And the normalized growth (locus YDL134C, strain PPH21, stronger effect = lower value)?
The normalized growth was 0.661 (active).

And the normalized growth (locus YDL185W, strain tfp1, stronger effect = lower value)?
The normalized growth was 0.817 (active).

And the normalized growth (locus YDL192W, strain arf1, stronger effect = lower value)?
The normalized growth was 0.726 (active).

What about the normalized growth (locus YDR001C, strain nth1, stronger effect = lower value) of the same compound?
The normalized growth was 0.316 (active).

And the normalized growth (locus YDR069C, strain doa4, stronger effect = lower value)?
Its normalized growth is 0.742 (active).

And the normalized growth (locus YDR101C, strain arx1, stronger effect = lower value)?
The normalized growth was 0.88 (active).

What about the normalized growth (locus YDR137W, strain rgp1, stronger effect = lower value) of the same compound?
Its normalized growth is 0.198 (active).

What about the normalized growth (locus YDR150W, strain NUM1, stronger effect = lower value) of the same compound?
Its normalized growth is 0.87 (active).

What about the normalized growth (locus YDR159W, strain sac3, stronger effect = lower value) of the same compound?
Its normalized growth is 0.26 (active).

What about the normalized growth (locus YDR162C, strain NBP2, stronger effect = lower value) of the same compound?
Its normalized growth is 0.182 (active).

What about the normalized growth (locus YDR195W, strain ref2) of the same compound?
The normalized growth was 0.22 (active).

What about the normalized growth (locus YDR297W, strain sur2, stronger effect = lower value) of the same compound?
Its normalized growth is 0.19 (active).

What about the normalized growth (locus YDR318W, strain mcm21, stronger effect = lower value) of the same compound?
The normalized growth was 0.788 (active).

What about the normalized growth (locus YDR334W, strain swr1, stronger effect = lower value) of the same compound?
The normalized growth was 0.185 (active).

What about the normalized growth (locus YDR335W, strain msn5, stronger effect = lower value) of the same compound?
Its normalized growth is 0.16 (active).

And the normalized growth (locus YDR388W, stronger effect = lower value)?
The normalized growth was 0.863 (active).

What about the normalized growth (locus YDR392W, strain spt3, stronger effect = lower value) of the same compound?
The normalized growth was 0.0785 (active).

And the normalized growth (locus YDR502C, strain sam2, stronger effect = lower value)?
The normalized growth was 0.758 (active).

And the normalized growth (locus YEL003W, strain gim4, stronger effect = lower value)?
The normalized growth was 0.0639 (active).

What about the normalized growth (locus YEL037C, strain rad23, stronger effect = lower value) of the same compound?
Its normalized growth is 0.602 (active).

What about the normalized growth (locus YEL061C, strain CIN8 (second series), stronger effect = lower value) of the same compound?
Its normalized growth is 0.0689 (active).

And the normalized growth (locus YEL061C, strain CIN8, stronger effect = lower value)?
The normalized growth was 0.506 (active).

And the normalized growth (locus YER015W, strain faa2, stronger effect = lower value)?
Its normalized growth is 0.264 (active).

What about the normalized growth (locus YER016W, strain bim1, stronger effect = lower value) of the same compound?
The normalized growth was 0.176 (active).

And the normalized growth (locus YER110C, stronger effect = lower value)?
Its normalized growth is 0.89 (active).

And the normalized growth (locus YER111C, strain swi4, stronger effect = lower value)?
The normalized growth was 0.124 (active).

And the normalized growth (locus YER155C, strain BEM2 (second series), stronger effect = lower value)?
The normalized growth was 0.093 (active).

And the normalized growth (locus YER155C, strain BEM2, stronger effect = lower value)?
The normalized growth was 0.568 (active).

And the normalized growth (locus YER167W, strain BCK2, stronger effect = lower value)?
The normalized growth was 0.74 (active).

And the normalized growth (locus YFR010W, strain ubp6, stronger effect = lower value)?
Its normalized growth is 0.648 (active).

And the normalized growth (locus YGL078C, strain dbp3, stronger effect = lower value)?
Its normalized growth is 0.926 (inactive).

And the normalized growth (locus YGL086W, strain mad1, stronger effect = lower value)?
Its normalized growth is 0.733 (active).

And the normalized growth (locus YGL167C, strain pmr1, stronger effect = lower value)?
Its normalized growth is 0.83 (active).

What about the normalized growth (locus YGL173C, strain kem1, stronger effect = lower value) of the same compound?
The normalized growth was 0.403 (active).

And the normalized growth (locus YGL227W, strain vid30, stronger effect = lower value)?
Its normalized growth is 0.0651 (active).

And the normalized growth (locus YGL240W, strain doc1, stronger effect = lower value)?
Its normalized growth is 0.358 (active).

And the normalized growth (locus YGL248W, strain PDE1, stronger effect = lower value)?
The normalized growth was 0.716 (active).

What about the normalized growth (locus YGL253W, strain hxk2, stronger effect = lower value) of the same compound?
The normalized growth was 0.177 (active).

What about the normalized growth (locus YGR078C, strain PAC10, stronger effect = lower value) of the same compound?
The normalized growth was 0.429 (active).

What about the normalized growth (locus YGR135W, strain pre9, stronger effect = lower value) of the same compound?
The normalized growth was 0.771 (active).

And the normalized growth (locus YGR229C, strain SMI1, stronger effect = lower value)?
The normalized growth was 0.253 (active).

And the normalized growth (locus YGR252W, strain gcn5, stronger effect = lower value)?
Its normalized growth is 0.648 (active).

What about the normalized growth (locus YHR013C, strain ard1, stronger effect = lower value) of the same compound?
Its normalized growth is 0.353 (active).

What about the normalized growth (locus YHR027C, strain rpn1, stronger effect = lower value) of the same compound?
The normalized growth was 0.51 (active).

And the normalized growth (locus YHR030C, strain SLT2, stronger effect = lower value)?
The normalized growth was 0.38 (active) and 0.945 (inactive).

And the normalized growth (locus YHR079C, strain IRE1 (second series), stronger effect = lower value)?
The normalized growth was 0.494 (active).

And the normalized growth (locus YHR079C, strain IRE1, stronger effect = lower value)?
The normalized growth was 0.788 (active).

What about the normalized growth (locus YHR094C, strain hxt1, stronger effect = lower value) of the same compound?
The normalized growth was 0.944 (inactive).

What about the normalized growth (locus YHR129C, strain ARP1, stronger effect = lower value) of the same compound?
Its normalized growth is 0.635 (active).

And the normalized growth (locus YHR142W, strain chs7, stronger effect = lower value)?
The normalized growth was 0.113 (active).

And the normalized growth (locus YHR200W, strain rpn10, stronger effect = lower value)?
The normalized growth was 0.898 (active).

And the normalized growth (locus YIL066C, strain RNR3, stronger effect = lower value)?
Its normalized growth is 0.515 (active).

What about the normalized growth (locus YIL073C, strain SPO22, stronger effect = lower value) of the same compound?
The normalized growth was 0.7 (inactive).

What about the normalized growth (locus YIL125W, strain kgd1, stronger effect = lower value) of the same compound?
Its normalized growth is 0.931 (active).

And the normalized growth (locus YIR030C, strain dcg1, stronger effect = lower value)?
Its normalized growth is 0.853 (active).

And the normalized growth (locus YJL092W, strain hpr5, stronger effect = lower value)?
Its normalized growth is 0.299 (active).

What about the normalized growth (locus YJL095W, strain BCK1 (second series), stronger effect = lower value) of the same compound?
The normalized growth was 0.0714 (active).

What about the normalized growth (locus YJL095W, strain BCK1, stronger effect = lower value) of the same compound?
Its normalized growth is 0.205 (active) and 0.945 (inactive).

What about the normalized growth (locus YJL115W, strain asf1, stronger effect = lower value) of the same compound?
The normalized growth was 0.444 (active).

And the normalized growth (locus YJL129C, strain trk1, stronger effect = lower value)?
The normalized growth was 0.209 (active).

What about the normalized growth (locus YJL134W, strain LCB3, stronger effect = lower value) of the same compound?
The normalized growth was 0.93 (inactive).

And the normalized growth (locus YJL154C, strain vps35, stronger effect = lower value)?
The normalized growth was 0.678 (active).

What about the normalized growth (locus YJL164C, strain tpk1, stronger effect = lower value) of the same compound?
Its normalized growth is 0.162 (active).

And the normalized growth (locus YJL166W, strain qcr8, stronger effect = lower value)?
The normalized growth was 0.0857 (active).

What about the normalized growth (locus YJL168C, strain set2, stronger effect = lower value) of the same compound?
The normalized growth was 0.913 (active).

And the normalized growth (locus YJL187C, strain SWE1 (second series), stronger effect = lower value)?
The normalized growth was 0.697 (active).

And the normalized growth (locus YJR043C, strain POL32, stronger effect = lower value)?
The normalized growth was 0.597 (active).

What about the normalized growth (locus YJR066W, strain TOR1, stronger effect = lower value) of the same compound?
The normalized growth was 0.883 (inactive).
